Measured values from PubChem BioAssay (Tox21).
Records with an inconclusive call do not appear. Entries that show only a call come without a potency. Active and inactive are the calls of the source. Unless noted, calls follow the shape of the dose curve; as a rule, active = well fitted cell-killing curve with a large enough effect in the repeat runs; inconclusive = weak or mixed curves, or effect the other way; inactive = no such curve, though single readings can be large or run the other way.

Target: Peroxisome proliferator-activated receptor gamma (Homo sapiens) (UniProt P37231)
Experiment: qHTS assay to identify small molecule antagonists of the peroxisome proliferator-activated receptor gamma (PPARg) signaling pathway (AID 743191; calls by dose curve; also: nearly all actives have a fitted effect of over 30% in size; also: potency is read from the fitted curve at half-maximal effect)
Settings: HEK293H PPARg-UAS-bla, beta-lactamase ratio, antagonist, 17 h; series mostly up to 62.6 µM
Method in brief: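 GeneBLAzer PPARg UAS-bla HEK293H cells, 5 h post-plating, exposed to compounds 17 h at 37C. LiveBLAzer B/G FRET substrate added for 1 h at room temperature; beta-lactamase reporter read by fluorescence intensity.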

Sequence of Peroxisome proliferator-activated receptor gamma (Homo sapiens) (P37231 whole entry, looked up): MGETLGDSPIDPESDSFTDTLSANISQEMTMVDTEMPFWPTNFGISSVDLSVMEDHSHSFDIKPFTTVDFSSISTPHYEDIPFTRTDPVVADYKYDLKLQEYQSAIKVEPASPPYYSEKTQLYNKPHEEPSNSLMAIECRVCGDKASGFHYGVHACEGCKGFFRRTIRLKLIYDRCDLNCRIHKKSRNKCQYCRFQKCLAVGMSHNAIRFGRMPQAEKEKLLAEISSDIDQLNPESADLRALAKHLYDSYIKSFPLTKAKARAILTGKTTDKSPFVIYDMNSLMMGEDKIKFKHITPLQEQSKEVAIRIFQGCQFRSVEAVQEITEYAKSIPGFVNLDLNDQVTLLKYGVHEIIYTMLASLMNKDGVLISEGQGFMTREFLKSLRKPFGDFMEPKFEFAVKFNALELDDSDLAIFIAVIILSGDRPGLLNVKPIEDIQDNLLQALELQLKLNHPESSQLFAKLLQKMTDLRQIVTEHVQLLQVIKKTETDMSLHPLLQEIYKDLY

Compound | Potency | ratio activity, negative = inhibition
CC(=O)OCC(=O)[C@@]1(O)CC[C@H]2[C@@H]3CCC4=CC(=O)C=C[C@]4(C)[C@@]3(F)[C@@H](O)C[C@@]21C | inactive | –
CC1(C)C(=O)NC(=O)N1CO | inactive | –
O=C(OCCOCCOCCOC(=O)c1ccccc1)c1ccccc1 | inactive | –
NC(=O)c1ccccc1 | inactive | –
CC(COc1ccccc1)NC(C)C(O)c1ccc(O)cc1 (configuration not stated) | inactive | –
O=[N+]([O-])c1ccc(Cl)cc1Cl | inactive | –
C=CC(=O)NC(C)(C)C | inactive | –
CCCC1CCOC(C)S1 (configuration not stated) | inactive | –
CCCCCCCCCCCCCCCCC(=O)O | inactive | –
CCCCCCCCS | inactive | –
C=C(C)C(=O)OCCCCCCCCCCOC(=O)C(=C)C | inactive | –
CCCCCCCCCCCCCCCCCCCl | – | 3.29% [at 5.95 µM] (inactive)
CCCC(=O)OCc1ccccc1 | inactive | –
C[C@@H](O)[C@H]1C(=O)N2C(C(=O)O)=C(S[C@@H]3CN[C@H](CNS(N)(=O)=O)C3)[C@H](C)[C@H]12 | inactive | –
Nc1cccc2c(=O)[nH][nH]c(=O)c12 | inactive | –
CCCc1ccc(OC)cc1 | inactive | –
FC1(F)C(F)(F)C(F)(F)C2(F)C(F)(C1(F)F)C(F)(F)C(F)(F)C1(F)C(F)(F)C(F)(F)C(F)(F)C(F)(F)C12F (configuration not stated) | inactive | –
O=C1CCCN1CCO | inactive | –
COC(=O)c1cc(Cl)ccc1[N+](=O)[O-] | inactive | –

Compound | Potency | ratio activity, negative = inhibition
OCCOc1cccc(OCCO)c1 | inactive | –
O=C(O)c1ccc2cc(O)ccc2c1 | inactive | –
C=CC(=O)OCCCCCCCCCC | inactive | –
CCCOC(C)=O | inactive | –
CC(Cc1ccccc1)(NC(=O)CN)c1ccccc1 (configuration not stated) | inactive | –
CCOC(OCC)OCC | inactive | –
C[Si](C)(C)O[Si](C)(C)O[Si](C)(C)C | inactive | –
CCCCCCCCCCCC(=O)OCC | inactive | –
CC(C)Cc1nccs1 | inactive | –
O=C(c1ccc(Cl)cc1)c1ccc(Cl)cc1 | inactive | –
CCCCCCCCCCCCN1CCOCC1 | inactive | –
O=Cc1ccc([N+](=O)[O-])cc1 | inactive | –
CC1=C(C)C(=O)C(CCCCC#CCCCC#CCO)=C(C)C1=O | 29.8 µM (active) | –
O=C1OC(=O)C2CC=CCC12 (configuration not stated) | inactive | –
N#Cc1ccc(CC(=O)c2cccc(C(F)(F)F)c2)cc1 | inactive | –
N#C[C@@H]1CC(F)(F)CN1C(=O)CNC1CC2CCC(C1)N2c1ncccn1 (some centres not stated) | inactive | –
O=[N+]([O-])c1cccc(I)c1 | inactive | –
C=C[Si]1(C)O[Si](C)(C=C)O[Si](C)(C=C)O[Si](C)(C=C)O1 (configuration not stated) | inactive | –
OCCCO | inactive | –

Tested on: not listed separately
Experiment: qHTS assay to identify small molecule antagonists of the peroxisome proliferator-activated receptor gamma (PPARg) signaling pathway - cell viability counter screen (AID 743194); also: nearly all actives have a fitted effect of over 55% in size
Settings: PPARg-bla HEK293H viability, CellTiter-Glo luminescence, 17 h, co-treated with 50 nM rosiglitazone; series mostly up to 62.6 µM
Method in brief: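 Cytotoxicity counter screen in PPARg-bla HEK293H cells, same wells as reporter assay. Compounds plus 50 nM rosiglitazone (final) for 17 h at 37 C, then viability read by CellTiter-Glo luminescence.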

Compound | Potency | activity change, negative = cytotoxicity
CC(=O)OCC(=O)[C@@]1(O)CC[C@H]2[C@@H]3CCC4=CC(=O)C=C[C@]4(C)[C@@]3(F)[C@@H](O)C[C@@]21C | inactive | –
CC1(C)C(=O)NC(=O)N1CO | inactive | –
O=C(OCCOCCOCCOC(=O)c1ccccc1)c1ccccc1 | inactive | –
NC(=O)c1ccccc1 | inactive | –
CC(COc1ccccc1)NC(C)C(O)c1ccc(O)cc1 (configuration not stated) | inactive | –
O=[N+]([O-])c1ccc(Cl)cc1Cl | inactive | –
C=CC(=O)NC(C)(C)C | inactive | –
CCCC1CCOC(C)S1 (configuration not stated) | inactive | –
CCCCCCCCCCCCCCCCC(=O)O | inactive | –
CCCCCCCCS | inactive | –
C=C(C)C(=O)OCCCCCCCCCCOC(=O)C(=C)C | inactive | –
CCCCCCCCCCCCCCCCCCCl | – | 3.5% [at 5.95 µM] (inactive)
CCCC(=O)OCc1ccccc1 | inactive | –
CC1=CC(=C(c2ccc(N)cc2)c2ccc(N)cc2)C=CC1=N | – | -29.3% [at 5.95 µM] (inactive)
C[C@@H](O)[C@H]1C(=O)N2C(C(=O)O)=C(S[C@@H]3CN[C@H](CNS(N)(=O)=O)C3)[C@H](C)[C@H]12 | inactive | –
Nc1cccc2c(=O)[nH][nH]c(=O)c12 | inactive | –
CCCc1ccc(OC)cc1 | inactive | –
FC1(F)C(F)(F)C(F)(F)C2(F)C(F)(C1(F)F)C(F)(F)C(F)(F)C1(F)C(F)(F)C(F)(F)C(F)(F)C(F)(F)C12F (configuration not stated) | inactive | –
O=C1CCCN1CCO | inactive | –
COC(=O)c1cc(Cl)ccc1[N+](=O)[O-] | inactive | –

Compound | Potency | activity change, negative = cytotoxicity
OCCOc1cccc(OCCO)c1 | inactive | –
O=C(O)c1ccc2cc(O)ccc2c1 | inactive | –
C=CC(=O)OCCCCCCCCCC | inactive | –
CCCOC(C)=O | inactive | –
CC(Cc1ccccc1)(NC(=O)CN)c1ccccc1 (configuration not stated) | inactive | –
CCOC(OCC)OCC | inactive | –
C[Si](C)(C)O[Si](C)(C)O[Si](C)(C)C | inactive | –
CCCCCCCCCCCC(=O)OCC | inactive | –
CC(C)Cc1nccs1 | inactive | –
O=C(c1ccc(Cl)cc1)c1ccc(Cl)cc1 | inactive | –
CCCCCCCCCCCCN1CCOCC1 | inactive | –
O=Cc1ccc([N+](=O)[O-])cc1 | inactive | –
CC1=C(C)C(=O)C(CCCCC#CCCCC#CCO)=C(C)C1=O | inactive | –
O=C1OC(=O)C2CC=CCC12 (configuration not stated) | inactive | –
N#Cc1ccc(CC(=O)c2cccc(C(F)(F)F)c2)cc1 | inactive | –
N#C[C@@H]1CC(F)(F)CN1C(=O)CNC1CC2CCC(C1)N2c1ncccn1 (some centres not stated) | inactive | –
O=[N+]([O-])c1cccc(I)c1 | inactive | –
C=C[Si]1(C)O[Si](C)(C=C)O[Si](C)(C=C)O[Si](C)(C=C)O1 (configuration not stated) | inactive | –
OCCCO | inactive | –
